Values joined by “and” are separate entries in the source; they are usually repeats but may differ in a detail not shown here. Equal entries are not always repeated. Results filed as inconclusive are left out. More than one record can exist for a structure, and the calls need not agree. Active and inactive are the calls of the source. The call rests on the fitted dose curve; in most records, active means well fitted curve in the direction sought with a large enough effect; inconclusive means small, poorly fitted or top-dose-only effect, or another doubt; inactive means no such curve, though single readings can be large; an effect the other way counts as inactive or inconclusive.
How the values were obtained:
KB-3-1 = test: Cytotoxic Profiling of Annotated Libraries Using Quantitative High-Throughput Screening (AID 1296008); details: Five cell lines viability, CellTiter-Glo ATP luminescence, 48-72 h; max response: active compounds read low; further: nearly all actives have a fitted effect of over 60% in size; further: potency means the concentration at half of the fitted maximal effect
Method in brief: (§1)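 Cytotoxicity was measured as CellTiter-Glo ATP luminescence, read after 10 min at room temperature. Compound treatment of the cells lasted 48 or 72 hr at 37 degrees Celsius in a qHTS format.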

NIH3T3 [1] = test: as above; details: Five cell lines viability, CellTiter-Glo ATP luminescence, 48-72 h; max response: active compounds read low
Method in brief: as §1

CRL-7250 = normal cell line; test: qHTS assay to identify novel small-molecules to repurpose for Merkel cell carcinoma treatment (AID 1296009); details: MCC and control cell lines, CellTiter-Glo viability, 72 h; at 44.8 µM (top of the series) unless noted; further: nearly all actives have a fitted effect of over 60% in size
Method in brief: (§2)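 72 hr, 37 degree celsius; NPC 8-pt / MIPE 11-pt dose response; compound pinned in DMSO; CellTiter-Glo, 10 min RT, luminescence; normalized to no-cell and DMSO controls.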

HACAT = test: as above; details: MCC and control cell lines, CellTiter-Glo viability, 72 h
Method in brief: as §2

MCC-13 = test: as above; details: MCC and control cell lines, CellTiter-Glo viability, 72 h; series mostly up to 46 µM
Method in brief: as §2

MCC-26 = test: as above; details: MCC and control cell lines, CellTiter-Glo viability, 72 h; series mostly up to 46 µM
Method in brief: as §2

MKL-1 = test: as above; details: MCC and control cell lines, CellTiter-Glo viability, 72 h; series mostly up to 46 µM
Method in brief: as §2

MKL-2 = test: as above; details: MCC and control cell lines, CellTiter-Glo viability, 72 h; series mostly up to 46 µM
Method in brief: as §2

UISO = test: as above; details: MCC and control cell lines, CellTiter-Glo viability, 72 h; series mostly up to 46 µM
Method in brief: as §2

WaGa = test: as above; details: MCC and control cell lines, CellTiter-Glo viability, 72 h; series mostly up to 46 µM
Method in brief: as §2

C33A = test: Primary qHTS to identify gynecologic anti-cancer compounds using libraries of approved drugs and bioactive compounds (AID 1345084); details: Gynecologic cancer cell panel viability, ATPlite luminescence, 48 h; series mostly up to 57.5 µM; further: nearly all actives have a fitted effect of over 55% in size
Method in brief: (§3)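 Cells, 1,000 per well, were allowed to settle for 16 h at 37 C before compound addition. Five concentrations were tested for 48 h, and viability was read by ATPlite luminescence after 15 min at room temperature.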

CAOV3 = test: as above; details: Gynecologic cancer cell panel viability, ATPlite luminescence, 48 h; series mostly up to 57.5 µM
Method in brief: as §3

CASKI = test: as above; details: Gynecologic cancer cell panel viability, ATPlite luminescence, 48 h; series mostly up to 57.5 µM
Method in brief: as §3

Es-2 = test: as above; details: Gynecologic cancer cell panel viability, ATPlite luminescence, 48 h; series mostly up to 57.5 µM
Method in brief: as §3

HeLa = test: as above; details: Gynecologic cancer cell panel viability, ATPlite luminescence, 48 h; series mostly up to 57.5 µM
Method in brief: as §3

Hek293T [2] = test: as above; details: Gynecologic cancer cell panel viability, ATPlite luminescence, 48 h, control line for the selectivity index; series mostly up to 57.5 µM
Method in brief: as §3

JEG-3 = test: as above; details: Gynecologic cancer cell panel viability, ATPlite luminescence, 48 h; series mostly up to 57.5 µM
Method in brief: as §3

OV90 = test: as above; details: Gynecologic cancer cell panel viability, ATPlite luminescence, 48 h; series mostly up to 57.5 µM
Method in brief: as §3

NIH3T3 [3] = test: qHTS assay to identify novel small-molecules to repurpose for Merkel cell carcinoma treatment (AID 1296009); details: MCC and control cell lines, CellTiter-Glo viability, 72 h; at 44.8 µM (top of the series) unless noted; further: nearly all actives have a fitted effect of over 60% in size
Method in brief: as §2

HEK293T [4] = test: as above; details: MCC and control cell lines, CellTiter-Glo viability, 72 h; at 44.8 µM (top of the series) unless noted
Method in brief: as §2

[5] = at 44.8 µM (top of the series) unless noted
On the % scale 0 is the no-effect control and ±100 the full control effect.

CC(C)N(CCC(C(N)=O)(c1ccccc1)c1ccccn1)C(C)C (stereo not given)
inactive: max response (KB-3-1) -6.29% and -10.8% | max response (NIH3T3 [1]) -23.6% and -1.68% | outcome (CRL-7250) | outcome (HACAT; [5]) | outcome (MCC-13) | Potency (MCC-26) | Potency (MKL-1) | Potency (MKL-2) | Potency (UISO) | Potency (WaGa) | Potency (C33A) | outcome (CAOV3) | outcome (CASKI) | Potency (Es-2) | Potency (HeLa) | outcome (Hek293T [2]) | outcome (JEG-3) | Potency (OV90)

Cc1nnc2n1-c1ccc(Cl)cc1C(c1ccccc1Cl)=NC2
inactive: max response (KB-3-1) 1.66%

CN1C[C@H](C(=O)N[C@]2(C)O[C@@]3(O)[C@@H]4CCCN4C(=O)[C@H](Cc4ccccc4)N3C2=O)C=C2c3cccc4[nH]cc(c34)C[C@H]21
inactive: max response (KB-3-1) -3.72%

C[N+]1(CCF)[C@@H]2CC[C@H]1CC(OC(=O)C(O)(c1ccccc1)c1ccccc1)C2 (stereo not given in full)
inactive: max response (KB-3-1) -9.39% | outcome (NIH3T3 [1]) | outcome (CRL-7250) | outcome (HACAT; [5]) | outcome (MCC-13) | Potency (MKL-1) | Potency (MKL-2) | outcome (NIH3T3 [3]) | Potency (UISO) | Potency (WaGa) | Potency (C33A) | outcome (CAOV3) | outcome (CASKI) | Potency (Es-2) | Potency (HeLa) | outcome (Hek293T [2]) | outcome (JEG-3) | Potency (OV90)

CN1C(=O)CC(=O)N(c2ccccc2)c2cc(Cl)ccc21
inactive: max response (KB-3-1) 9.14%

Nc1ccn(C[C@@H](CO)OCP(=O)(O)O)c(=O)n1
inactive: max response (KB-3-1) -9.56%

NC(=O)c1cc([N+](=O)[O-])cc([N+](=O)[O-])c1
inactive: max response (KB-3-1) -1.64% | max response (NIH3T3 [1]) 4.48% | outcome (CRL-7250) | outcome (MCC-13) | Potency (MCC-26) | Potency (MKL-1) | Potency (MKL-2) | Potency (UISO) | Potency (WaGa) | Potency (C33A) | outcome (CAOV3) | outcome (CASKI) | Potency (Es-2) | Potency (HeLa) | outcome (Hek293T [2]) | Potency (OV90)

Nc1ccccc1
inactive: max response (KB-3-1) -12% | max response (NIH3T3 [1]) -0.773% | outcome (HACAT; [5]) | outcome (HEK293T [4]) | outcome (MCC-13) | Potency (MCC-26) | Potency (MKL-1) | Potency (MKL-2) | Potency (UISO) | Potency (WaGa) | Potency (C33A) | outcome (CAOV3) | outcome (CASKI) | Potency (Es-2) | Potency (HeLa) | outcome (Hek293T [2]) | outcome (JEG-3) | Potency (OV90)

O=C1Nc2ccc(Cl)cc2C(c2ccccc2)=NC1O (stereo not given)
inactive: max response (KB-3-1) -4.67% and -16.2%

CC(C)[C@H]1C(=O)N2CCC[C@H]2[C@]2(O)O[C@](NC(=O)[C@@H]3C[C@@H]4c5cccc6[nH]cc(c56)C[C@H]4N(C)C3)(C(C)C)C(=O)N12
inactive: max response (KB-3-1) 22.9%

COc1ccc2c3c1O[C@H]1[C@H](O)CC[C@H]4[C@@H](C2)N(C)CC[C@@]341
inactive: max response (KB-3-1) -6.57% | outcome (NIH3T3 [1]) | outcome (CRL-7250) inactive [at 92 µM] | outcome (HACAT; [5]) inactive [at 92 µM] | outcome (MCC-13) | Potency (MKL-2) | outcome (NIH3T3 [3]) inactive [at 92 µM] | Potency (UISO) | Potency (WaGa) | Potency (C33A) | outcome (CAOV3) | outcome (CASKI) | Potency (Es-2) | Potency (HeLa) | outcome (Hek293T [2]) | outcome (JEG-3) | Potency (OV90)

CCCCCCCCCC(=O)O[C@H]1CC[C@H]2[C@@H]3CCC4=CC(=O)CC[C@@H]4[C@H]3CC[C@]12C
inactive: max response (KB-3-1) -10.4% | max response (NIH3T3 [1]) -3.4% | outcome (CRL-7250) | outcome (MCC-13) | Potency (MKL-1) | Potency (MKL-2) | Potency (UISO) | Potency (C33A) | outcome (CAOV3) | outcome (CASKI) | Potency (Es-2) | Potency (HeLa) | outcome (Hek293T [2]) | outcome (JEG-3) | Potency (OV90)

C=CCN1C[C@H](C)N([C@H](c2ccc(C(=O)N(CC)CC)cc2)c2cccc(OC)c2)C[C@H]1C
inactive: max response (KB-3-1) 2.69% | outcome (KB-3-1) | max response (NIH3T3 [1]) -0.106% and 4.66% | outcome (CRL-7250) | outcome (HACAT; at 9.27 µM (top of the series)) | outcome (HACAT; at 44.8 µM (top of the series)) | outcome (MCC-13) | Potency (MCC-26) | Potency (MKL-1) | Potency (MKL-2) | Potency (UISO) | Potency (WaGa) | Potency (C33A) | outcome (CAOV3) | outcome (CASKI) | Potency (Es-2) | Potency (HeLa) | outcome (Hek293T [2]) | outcome (JEG-3) | Potency (OV90)

O=C(O)/C=C\C(=O)O
inactive: max response (KB-3-1) -5.31% | max response (NIH3T3 [1]) -5.56%

O=C1OC(c2ccc(O)c(S(=O)(=O)O)c2)(c2ccc(O)c(S(=O)(=O)O)c2)c2c(Br)c(Br)c(Br)c(Br)c21
inactive: max response (KB-3-1) 10.3% | outcome (NIH3T3 [1]) | outcome (HACAT; [5]) | outcome (HEK293T [4]) | outcome (MCC-13) | Potency (MCC-26) | Potency (MKL-1) | Potency (MKL-2) | outcome (NIH3T3 [3]) | Potency (UISO) | Potency (WaGa) | Potency (C33A) | outcome (CAOV3) | outcome (CASKI) | Potency (Es-2) | Potency (HeLa) | outcome (Hek293T [2]) | outcome (JEG-3) | Potency (OV90)

COP(=S)(OC)Oc1cc(Cl)c(Cl)cc1Cl
active: Potency (KB-3-1) 0.146 µM
inactive: max response (KB-3-1) -14.4% | max response (NIH3T3 [1]) -6.48% | outcome (MCC-13) | Potency (MCC-26) | Potency (MKL-1) | Potency (UISO) | Potency (WaGa) | Potency (C33A) | outcome (CAOV3) | outcome (CASKI) | Potency (Es-2) | Potency (HeLa) | outcome (Hek293T [2]) | outcome (JEG-3) | Potency (OV90)

CCC(C)(C)c1ccc(O)cc1
inactive: max response (KB-3-1) 14.4% | max response (NIH3T3 [1]) 3.56% | outcome (HEK293T [4]) | outcome (MCC-13) | Potency (MCC-26) | Potency (MKL-1) | Potency (MKL-2) | Potency (UISO) | Potency (WaGa) | Potency (C33A) | outcome (CAOV3) | outcome (CASKI) | Potency (Es-2) | Potency (HeLa) | outcome (Hek293T [2]) | outcome (JEG-3) | Potency (OV90)

COC(=O)C(Cl)C(=O)OC
inactive: max response (KB-3-1) -12.1% | max response (NIH3T3 [1]) -7.3% | outcome (HEK293T [4]) | outcome (MCC-13) | Potency (MCC-26) | Potency (MKL-1) | Potency (MKL-2) | Potency (UISO) | Potency (WaGa) | Potency (C33A) | outcome (CASKI) | Potency (Es-2) | Potency (HeLa) | outcome (Hek293T [2]) | outcome (JEG-3) | Potency (OV90)

Oc1ccc(Cl)cc1
inactive: max response (KB-3-1) -9.29% | max response (NIH3T3 [1]) 0.545% | outcome (HACAT; [5]) | outcome (HEK293T [4]) | outcome (MCC-13) | Potency (MKL-1) | Potency (MKL-2) | Potency (UISO) | Potency (WaGa) | Potency (C33A) | outcome (CAOV3) | outcome (CASKI) | Potency (Es-2) | Potency (HeLa) | outcome (Hek293T [2]) | outcome (JEG-3) | Potency (OV90)

From PubChem BioAssay (NCATS)
